Screens from PubChem BioAssay.
This excerpt belongs to a sample that is enriched for hits.
Pf Dd2 inh: blocks in vitro growth of P. falciparum Dd2. P. falciparum Dd2 growth, SYBR Green, 72 h. 120,000 tested, 4.3% active. Potency, µM (titrated, usually from 28.9 µM), inactives show at the highest dose activity, negative = inhibition, most hits filed as inhibitors. AID 1347417; active = well fitted inhibition curve with a large enough effect;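 also: plate controls were DMSO vehicle for no effect and reference drug for full effect; nearly all actives have a fitted effect of over 65% in size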
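Readout: SYBR Green fluorescence, 485 nm excitation, 535 nm emission, after ~16 h lysis at 37C. Before that, Dd2-infected red cells (2.5% hematocrit) grew 72 h with compound, 29 uM top final concentration.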
Numbers without * were called inactive; i = inactive; [ ] = remark or other dose. Potency is read from the fitted curve at half-maximal effect.

SMILES	Pf Dd2 inh
O=C(NCc1ccccc1)N1CCCC(Cc2noc(-c3ccncc3)n2)C1 (stereo not drawn)	i
CCc1ccc(-c2cn3c(n2)sc2cc(C(=O)NC4CCCCCC4)ccc23)cc1	8.0%
O=C1CC(c2ccccc2)N(C(=O)NCc2ccccc2)CCCCCN1 (stereo not drawn)	-1.7%
Cc1cccc(N2C(=O)C(CC(=O)Nc3cccc(F)c3)N(CCc3ccncc3)C2=O)c1 (stereo not drawn)	-17.6%
CCCS(=O)(=O)N[C@H]1CO[C@H]2[C@@H]1OC[C@H]2OC(=O)Nc1ccc(OC)cc1	14.2%[44.1 µM]
NCCC(=O)N1Cc2ccccc2CC2(CCCCN2CC2CCNCC2)C1 (stereo not drawn)	18.1%
Cc1ccc(Nc2c(-c3ccc(N4CCOCC4)cc3)nc3cccc(C)n23)cc1	-17.6%
COc1cccc(-c2ccc(S(=O)(=O)N3CCSCC3)cc2)n1	-25.1%
CNC(C)c1ccncc1 (stereo not drawn)	5.2%[44.1 µM]
CCn1c(SCC(=O)Nc2cc(Cl)ccc2OC)nc2c([nH]c3ccccc32)c1=O	i
CCC[C@H]1CN(S(=O)(=O)c2ccc(-c3ccn[nH]3)o2)C[C@@H]1N	i
C[S+](=O)([O-])N1CC2(CCN(Cc3c[nH]c4ccccc34)CC2)Cc2ccccc21	11.2µM*
Cn1cccc1CN1CCC(N2CC(OCC3CC3)C23CCCCC3)CC1 (stereo not drawn)	0.631µM*
COc1ccc(-c2nc3c(c(=O)[nH]2)CCN(C(=O)COc2ccccc2C)C3)cc1	i
COc1cccc(CN2CCc3c(cc(C(=O)N4CCN(CC(C)C)CC4)n3C)C2)c1	6.31µM*
COCCCNC(=O)[C@H]1CN(Cc2ccccc2)C[C@H]1C(=O)O	-6.8%
CN(CC(=O)N1CCN(Cc2ccccc2)CC(O)C1)C1CCCC1 (stereo not drawn)	8.91µM*
Cc1cc(F)ccc1OC1CN(CC2CCCCC2)C1	8.91µM*
COc1ccc(CN2C(=O)C3(CCOCC3)CC2c2nnnn2C(C)(C)C)cc1 (stereo not drawn)	37.1%
Cc1cc(Oc2c(C(F)(F)F)oc3c(CN4CCC(C)CC4)c(O)ccc3c2=O)cc(C)c1Cl	0.447µM*
CCN(C)C(=O)Cn1c(Cc2ccccc2)nn(-c2ccccc2OC)c1=O	-12.6%
O=C1Nc2ccccc2CC12CCCN2Cc1ccc(Cl)cc1 (stereo not drawn)	6.4%
COCCN1CC(CNc2nc(CCN)nc3sc(C)c(C)c23)CC1=O (stereo not drawn)	-0.8%
CC1(c2ccccc2)N(Cc2cccnc2)C(=O)OC12CCN(C(=O)Cc1ccccc1)CC2 (stereo not drawn)	i
Cc1ccc(CN2CCSc3ccc(C(=O)N4CCN(c5cccc(C)c5C)CC4)cc32)cc1	6.31µM*
SMILES	Pf Dd2 inh
Cc1cccc(CN2CCNc3cc(Nc4cccnc4)ncc3C2)c1	5.62µM*
CC(C)(C)n1cc(-c2cc(C(=O)N3C[C@H]4CC[C@H]3C4)c3ccccc3n2)cn1	-23.2%
COc1ccc(OC)c(CNC(=O)COc2ccc(NC(C)=O)cn2)c1	11.8%
O=C(NC1CCC(O)CC1)c1ccc(-c2ncc3cnc(-c4cccc(F)c4)cn23)cc1 (stereo not drawn)	i
OCCOCCn1cnc(-c2ccccc2)c1-c1ccc(-n2cccn2)cc1	-25.4%
O=C(Cc1ccc(F)cc1)N1CCC(c2nn(-c3ccc(Cl)cc3)c(=O)[nH]2)CC1	i
CC(=O)N1CCN(c2ncnc3c2CN(c2ccc([N+](=O)[O-])cc2)C(=O)N(C)C3)CC1	23.7%
CC(=O)N1CCC(N[C@H]2C[C@@H](Cc3cc(CCO)on3)C2(C)C)CC1	0.7%[44.1 µM]
O=C(C1CC1)N1CCN(C2CCN(Cc3cccnc3)C2=O)CC1 (stereo not drawn)	7.7%
COc1ccc(NC(=O)CCS(=O)(=O)c2cc(Br)cc3c2N(C(C)=O)CC3)c(OC)c1	i
Cc1ccccc1Nc1c(-c2ccc(N3CCOCC3)cc2)nc2ccc(Cl)cn12	8.91µM*
CCC(=O)N1CCN(C2CCN(CCC(C)C)C2=O)CC1 (stereo not drawn)	-22.0%
Cc1ccccc1CNC(=O)c1ccc(Cn2c(SCc3cccc(F)c3)nc3cccnc32)cc1	-16.2%
Clc1ccccc1CSc1nc(NCCc2ccccc2)c2ccccc2n1	11.2µM*
O=C(c1cc(F)ccc1F)N1CCC2(CC1)NC(=O)N(Cc1ccccc1)C2=O	31.4%
CCC1Oc2ccc(NC(=O)CC(C)(C)C)cc2CN(Cc2ccccc2F)C1=O (stereo not drawn)	-2.3%
CCCOc1ccc(Nc2cc(C)nc(C)n2)cc1	0.1%
O=C1CC2(CCN(C(=O)c3ccccn3)CC2)Oc2ccccc21	-18.1%[44.1 µM]
O=C1C(N2CCN(S(=O)(=O)c3ccccc3Cl)CC2)CCN1CCc1ccccc1 (stereo not drawn)	i
O=C(Cn1cccc1-c1nc(-c2ccc(F)cc2)no1)Nc1ccc(Cl)cc1	144.1%
CC(=O)NC1(C)CCN(Cc2ccc(-c3ccccc3Oc3ccccc3)cc2)C1 (stereo not drawn)	7.08µM*
Cc1ccc(C(=O)N2CCC(Oc3ncccc3C(=O)N3CCCCC3)C2)cc1F (stereo not drawn)	-2.0%
CCOCc1nc(C2CCCN(C(=O)Cc3cccc(C)c3)C2)no1 (stereo not drawn)	20.1%
CCOC(=O)C1CCN(c2cc3c(cc2NC(=O)c2ccccc2Cl)n(C)c(=O)n3C)CC1	11.2µM*
CCC(C)NC(=O)C1COC2(CCN(C(=O)c3ccc(F)cc3)CC2)N1C(=O)c1ccc(C)cc1 (stereo not drawn)	-8.3%
SMILES	Pf Dd2 inh
O=C(CCc1nc2ccccc2s1)N1CCC(c2noc(-c3ccncc3)n2)C1 (stereo not drawn)	23.5%[5.79 µM]
O=C1Nc2cnccc2C2(CCN([S+](=O)([O-])c3cccc(C(F)(F)F)c3)C2)O1 (stereo not drawn)	-6.7%
Cc1cn2nc(C(=O)N3CCCC3)cc2c(N(C)Cc2ccccc2)n1	-4.3%
COCCCNc1nc2c(-c3ccccc3)nnn2c2ccccc12	7.94µM*
CCNc1ncnc2sc3c(c12)CCN(Cc1ccncc1)C3	12.6µM*
O=C(O)c1ccc(CN2CCC3(CC2)CC(C(=O)O)N(C(=O)C2CC2)C3)cc1 (stereo not drawn)	-6.8%
CC1=C(C(=O)OC2CCCCCC2)C(c2c(F)cccc2Cl)CC(=O)N1 (stereo not drawn)	-14.2%
CC(=O)N1CCN(Cc2ccc(OCCCN3CCOCC3)cc2)CC1	3.0%
CCCCC(=O)N(CCC)CC1CCOC1 (stereo not drawn)	14.1%[5.79 µM]
CCOC(=O)C1(Cc2ccc(Cl)cc2)CCN(Cc2ccc(OC)cc2O)CC1	0.0891µM*
C[S+](=O)([O-])N1Cc2ccccc2CC2(CCCN(CC3CCNCC3)C2)C1 (stereo not drawn)	-9.6%
COc1cccc(NC(=O)Cc2c[nH]c3ncc(-c4ccccc4C)cc23)c1	i
C[S+](=O)([O-])c1ccc(-c2ncc3c(n2)OCCN(c2ccccc2)C3=O)cc1	-2.0%[44.1 µM]
